Screening data as filed in PubChem BioAssay.
HT1080 IDH1KD tx: kills HT-1080 cells with IDH1 knockdown; Potency, µM (top dose mostly 46.1 µM), without a hit: at the top dose activity, negative = toxicity, most hits filed as cytotoxic; HT-1080 IDH1 knockdown viability, ATP luminescence, 48 h; hit rate 2% among 360,000;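 note: 0% = DMSO wells and -100% = cell-free medium wells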
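IDH1KD HT-1080 cells, 750/well, RPMI + 5% FBS; compound pinned after 2 h settling; 48 h, 37 °C; CellTiter-Glo luminescence; % activity normalised to DMSO and no-cell wells; curves fitted, classed by r2 and efficacy.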
MCF10A rerep: inducers of DNA re-replication in MCF 10A breast cells. MCF 10A DNA re-replication, Hoechst nuclear intensity, 48 h. Potency, µM (highest dose often 46.1 µM), for the others: at the top dose activity, positive = re-replication, actives largely listed as activators. hit rate 2.9% among 350,000. AID 624296; note: % of control where 0% means no effect; nearly all actives have a fitted effect of over 50% in size
KB-V1 cytotox: kills drug-selected multidrug resistant KB-V1 cells; KB-V1 MDR cells viability, CellTiter-Glo, 72 h; Potency, µM (titrated, usually from 46.1 µM), actives largely listed as cytotoxic; hit rate 3.4% among 400,000; note: % is set by controls: 0 for no effect and ±100 for the full control effect; nearly all actives have a fitted effect of over 60% in size
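In this primary screen, KB-V1 cells overexpressing P-gp are incubated with library compounds (lowest to highest concentration) for 72 h at 37 degrees C before a luminescent ATP viability read.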
KB-3-1 tox: KB-3-1 parental cell cytotoxicity. KB-3-1 viability, CellTiter-Glo ATP luminescence, 72 h. Potency, µM (doses to about 46.1 µM), most hits filed as cytotoxic. hit rate 1.4% among 400,000; note: % is set by controls: 0 for no effect and ±100 for the full control effect; nearly all actives have a fitted effect of over 60% in size
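KB-3-1 cells, DMEM (no phenol red) + 10% FBS; compound by pin transfer, 72 h, 37 °C. Readout: CellTiter-Glo luminescence after 10 min. Data normalized, curve-fitted.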
HT1080NT lethal: kills 2HG-producing HT-1080-NT fibrosarcoma cells; hit rate 1.6% among 360,000; Potency, µM (top dose mostly 46.1 µM), without a hit: at the highest dose activity, negative = less viability, actives largely listed as cytotoxic; HT-1080-NT fibrosarcoma viability, CellTiter-Glo ATP luminescence, 48 h; AID 686970;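 note: NT is the 2HG producing partner of a matched IDH1 knockdown line; 0% = DMSO-treated cells and -100% = media-only wells without cells; nearly all actives have a fitted effect of over 55% in size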
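Luminescent CellTiter-Glo readout after 48 hours of compound exposure at 37 degrees C defined viability of HT-1080-NT cells. Activity was normalized to DMSO wells and cell-free media wells; concentration-response curves were fitted and assigned curve classes.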
SW480 rereplic: DNA re-replication induction in SW480 cells | Potency, µM (highest dose often 46.1 µM), for inactives: top-dose re-replication activation, most hits filed as activators | SW480 DNA re-replication, Hoechst DNA content imaging, 48 h | AID 624297 | hit rate 1.8% among 340,000; note: % of control where 0% means no effect; nearly all actives have a fitted effect of over 55% in size
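First, 250 cells per well were seeded. Next, compound or vehicle (23 nL) was pinned in, plates sat 48 hr at 37 C. Finally Hoechst was added for 40 min before fluorescence scanning.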
* marks the source's active call; other numbers are inactive results; i = inactive; ? = inconclusive; nt = no result shown. Rows were chosen to be rich in hits. Some 7.9% of all compounds tested hit in one or more screens of this group. Calls come from the whole dose curve; as a rule, active = well fitted curve in the direction sought with a large enough effect; inconclusive = small, poorly fitted or top-dose-only effect, or another doubt; inactive = no such curve, though single readings can be large; an effect the other way counts as inactive or inconclusive. Potency is the fitted concentration of half-maximal effect.

SMILES | HT1080 IDH1KD tx | MCF10A rerep | KB-V1 cytotox | KB-3-1 tox | HT1080NT lethal | SW480 rereplic
COc1ccc(-c2cc(C(F)(F)F)nc(SCCC(=O)Nc3ccc(OC)c(OC)c3)n2)cc1 | nt | nt | i | i | nt | nt
CCOC(=O)C1=C(C)N(C[C@@H]2CC[C@@H](Cc3ccc4cc(OC)ccc4c3)O2)C(=O)NC1c1ccc(OC)cc1 (stereo partly specified) | -1% | 4.1µM* | ? | i | 1% | ?
O=C(NCCN1CCOCC1)c1cc(Sc2ccc(F)cc2F)nc2ccccc12 | -21% | 2% | i | i | -7% | -3%
C[C@H](NC(=O)c1nc[nH]c1C(=O)N1CCN(C(=O)OC(C)(C)C)CC1)C(=O)OC(C)(C)C | 8% | ? | i | i | 7% | -6%
COc1ccccc1NC(=O)C(C)OC(=O)C1CCN(S(=O)(=O)c2ccc(C)c(C)c2)CC1 (stereo unspecified) | -1% | 15% | 7.3µM* | i | -1% | -2%
CCc1nc2ccc(C(=O)NCCN3CCNC3=O)cn2c1N(CCC(C)C)CCN(C)C | -2% | nt | i | i | 8% | nt
Cc1cc(Cl)ccc1C(O)c1ncc(-c2ccc(F)cc2)[nH]1 (stereo unspecified) | 21µM* | nt | i | i | ? | nt
CCCC(=O)N(c1ccc2oc(C)c(C(C)=O)c2c1)S(=O)(=O)c1ccc(CC)cc1 | nt | nt | 2.9µM* | 3.7µM* | nt | nt
O=C(O)CCC(=O)Nc1nnc(C(F)(F)F)s1 | 3% | -1% | ? | i | 9% | -3%
Cc1cccc(C(=O)Nc2nnc(SCC(=O)Nc3ccc4c(c3)oc3ccccc34)s2)c1 | ? | ? | i | i | ? | -3%
CC1(C)CC(=O)C=C(NC2=CC3OC(c4ccccc4)OCC3OC2=O)C1 (stereo unspecified) | 21µM* | ? | i | i | ? | ?
O=c1[nH]c(C(Cl)(Cl)Cl)nc2ccc3ccccc3c12 | -15% | 5% | i | i | 0% | -6%
Cc1ccc(N2CCN(S(=O)(=O)c3ccc4c(c3)CC(=O)N4)CC2)cc1 | nt | nt | i | i | nt | nt
COc1ccccc1/C=C1\SC(=S)N(CCC(=O)NCCc2ccc(O)cc2)C1=O | ? | ? | ? | i | ? | ?
CCCN1CCc2nc(N3CCN(c4ncccn4)CC3)ncc2C1 | nt | nt | i | i | nt | nt
CN(Cc1ccccc1)Cc1nc2c(c(=O)n(C)c(=O)n2C)n1Cc1ccccc1Cl | -1% | -3% | 9.2µM* | i | -25% | -7%
CC(C)(C)CC(C)(C)c1cc(Cc2cc(C(C)(C)CC(C)(C)C)cc(-n3nc4ccccc4n3)c2O)c(O)c(-n2nc3ccccc3n2)c1 | nt | -1% | nt | nt | nt | -3%
CCOc1ccc(-c2n[nH]c(C)c2-c2ccccc2OC)c(O)c1 | ? | 13µM* | i | ? | ? | ?
Cc1ccc(Nc2nc(C)cc(C)n2)c(C(=O)O)c1 | nt | nt | i | i | nt | nt
O=c1cc(NS(=O)(=O)c2ccccc2)nc(SCc2ccc(Cl)cc2)[nH]1 | -2% | ? | 16µM* | i | 3% | -4%
COc1ccc(C(=O)Nc2ccc3c(c2)OCO3)cc1S(=O)(=O)N1CCOCC1 | -1% | nt | i | i | 1% | nt
COc1ccc(O)c(/C=N/NC(=S)Nc2cccc(S(=O)(=O)N(C)C)c2)c1 | ? | 15µM* | 4.1µM* | i | -18% | ?
N=c1c2c(ncn1CCCO)Oc1c(ccc3ccccc13)C2c1ccccc1 (stereo unspecified) | -30% | ? | 16µM* | ? | ? | ?
